Source: PubChem
This is a sample that favours compounds with a hit; in the whole collection about 2.3% have one here.
Tau fluor cs: Counterscreen qHTS for Inhibitors of Tau Fibril Formation, Fluorescence Polarization; tau K18 P301L Alexa594 fluorescence, heparin fibrillization; Potency, µM (series often up to 57.7 µM), for the others: at the top dose activity change, negative = decrease; hit rate 0.93% among 280,000; AID 1463, 2008; also: potency is read from the fitted curve at half-maximal effect; nearly all actives have a fitted effect of over 55% in size
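Human tau K18 P301L (15 uM unlabeled, 0.24 uM Alexa 594-labeled) in 100 mM sodium acetate pH 7 with 20 uM heparin, 6 hr at 37 C. ThT 30 uM added, 1 hr ambient; Alexa 594 FP and total fluorescence read at 555/632 nm.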
Tau FP inhib: qHTS for Inhibitors of Tau Fibril Formation, Fluorescence Polarization. Microtubule-associated protein tau (Homo sapiens), P10636. hit rate 0.39% among 280,000. Potency, µM (series often up to 57.7 µM), without a hit: at the highest dose activity, negative = inhibition, most hits filed as inhibitors. AID 1468, 2008. K18 P301L tau heparin fibrillization, Alexa594 FP, 6 h; also: potency is read from the fitted curve at half-maximal effect; nearly all actives have a fitted effect of over 55% in size
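Recombinant K18 P301L […], labeled with Alexa 594 at 0.24 uM over 15 uM unlabeled; heparin inducer 20 uM final; 37 C, 6 hr; FP endpoint.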
USP1 inh: Inhibitors of USP1/UAF1: Primary Screen; Ubiquitin carboxyl-terminal hydrolase 1 (Homo sapiens), O94782; Potency, µM (series often up to 57.1 µM), inactives show at the highest dose activity change, negative = inhibition, hits mostly inhibitors; recombinant USP1/UAF1, Ub-Rhodamine cleavage fluorescence; hit rate 0.23% among 390,000; also: potency is read from the fitted curve at half-maximal effect; nearly all actives have a fitted effect of over 60% in size
Target sequence (O94782 whole entry, looked up): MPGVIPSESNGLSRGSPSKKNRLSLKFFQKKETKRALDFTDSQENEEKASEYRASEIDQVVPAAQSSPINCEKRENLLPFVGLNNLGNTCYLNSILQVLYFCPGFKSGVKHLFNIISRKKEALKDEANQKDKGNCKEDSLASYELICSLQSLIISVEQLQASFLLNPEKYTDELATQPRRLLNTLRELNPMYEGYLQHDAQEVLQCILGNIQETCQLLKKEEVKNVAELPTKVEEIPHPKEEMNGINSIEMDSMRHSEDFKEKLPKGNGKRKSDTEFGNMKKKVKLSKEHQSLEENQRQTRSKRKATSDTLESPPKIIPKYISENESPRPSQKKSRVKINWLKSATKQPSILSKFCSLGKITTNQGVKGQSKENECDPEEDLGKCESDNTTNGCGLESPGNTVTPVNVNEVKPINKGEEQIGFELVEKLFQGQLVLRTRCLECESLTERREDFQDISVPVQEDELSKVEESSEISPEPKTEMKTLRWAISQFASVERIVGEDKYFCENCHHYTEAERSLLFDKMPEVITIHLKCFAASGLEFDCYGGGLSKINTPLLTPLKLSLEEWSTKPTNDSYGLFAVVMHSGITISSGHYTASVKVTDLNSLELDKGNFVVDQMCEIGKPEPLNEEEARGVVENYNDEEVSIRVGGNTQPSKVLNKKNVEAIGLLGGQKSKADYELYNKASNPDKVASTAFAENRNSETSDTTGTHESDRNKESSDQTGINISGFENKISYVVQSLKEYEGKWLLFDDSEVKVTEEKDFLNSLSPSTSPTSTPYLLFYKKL
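1 nM enzyme complex + cpd, 15 min RT; start with Ub-Rho 150nM final; kinetic fluorescence ex 480/em 540, 6 reads q60 s. Buffer 50mM HEPES pH 7.8, 0.5mM EDTA, 0.1 mg/ml BSA, 1mM TCEP, 0.01% Tween-20.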
Tau fibril ThT: qHTS for Inhibitors of Tau Fibril Formation, Thioflavin T Binding; recombinant tau K18 P301L (four-repeat tau fragment), heparin-induced fibrillization, ThT fluorescence; Potency, µM (titrated, usually from 57.4 µM), inactives show at the highest dose activity, negative = inhibition, actives largely listed as inhibitors; hit rate 2.1% among 270,000; AID 1460, 2008; also: potency is read from the fitted curve at half-maximal effect; nearly all actives have a fitted effect of over 55% in size
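Aggregation was driven by heparin (20 uM final) acting on recombinant tau […] bearing P301L in 100 mM sodium acetate pH 7; fibrils were detected with Thioflavin T.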
Coupling enz: qHTS Assay for Inhibitors of Fructose-1,6-bisphosphate Aldolase from Giardia Lamblia: Coupling assay counterscreen; coupling enzyme system counterscreen, AmpLite Red fluorescence; hit rate 0.67% among 290,000; activity change, negative = inhibition, % at 58.2 µM, hits read low; in the data active = activity change below about -30%
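Counterscreen of the coupled detection system alone, without aldolase: glyceraldehyde-3-phosphate coupling enzymes plus AmpLite Red readout. Compounds at 57.5 uM final, 10 min RT preincubation, 20 min RT reaction, fluorescence 525/598 nm.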
An asterisk follows results filed as active; ? = inconclusive; nt = no result given; [ ] = another dose, or the depositor's remark. Unless noted, calls follow the shape of the dose curve; as a rule, active = well fitted curve in the direction sought with a large enough effect; inconclusive = small, poorly fitted or top-dose-only effect, or another doubt; inactive = no such curve, though single readings can be large; an effect the other way counts as inactive or inconclusive. % is scaled to controls: 0 for no effect and ±100 for the full control effect.

SMILES	Tau fluor cs	Tau FP inhib	USP1 inh	Tau fibril ThT	Coupling enz
O=C(c1cccc(O)c1)N1CCN(C(=O)C2CC2)CC1	nt	nt	-6.4%	nt	nt
COc1ccc(Cl)cc1NC(=O)Cn1c(=O)n(Cc2ccco2)c(=O)c2cccnc21	-25.1%	?	-14.9%	10.2%	nt
O=C(O)c1ccccc1C(=O)Nc1ccc(-n2ccc(C(F)(F)F)n2)cc1	-5.8%	2.0%	-17.2%	-3.0%	6.2
O=C(Nc1ccc(NC(=O)c2cccc([N+](=O)[O-])c2)cc1)c1cccc([N+](=O)[O-])c1	nt	nt	-1.5%	nt	1.8
Cc1nc(-c2ccccc2)sc1-c1n[nH]c(=S)n1C	-4.7%	-0.9%	-5.1%	-7.8%	3.1
CCN1CCc2c(sc(-n3cccc3)c2C(C)NC(=O)Nc2ccc(Br)cc2)C1 (centres undefined)	?	25.1µM*	?	-3.8%	nt
N/C(=N\OC(=O)c1ccc(Cl)c([N+](=O)[O-])c1)c1ccccn1	?	-7.5%	6.9%	8.91µM*	3.0
CC1=NN(c2ccccc2)C(=O)/C1=C/C=C/c1ccc(N(C)C)cc1	2.51µM*[quencher]	?	-12.8%	2µM*	-13.1
O=C(NC(=S)Nc1ccccc1)c1csnn1	-12.0%	?	0.8%	10µM*	0.6
COc1ccc(OC)c(Nc2nc(-c3cccs3)cs2)c1	15.8µM*[quencher]	4.2%	-17.7%	?	0.4
CNC(=O)CN1C(=O)c2cccc3cccc1c23	10.2%	-3.6%	-11.3%	11.3%	-0.8
CCCCCCc1cc2cc(-c3nnc(-c4ccccc4OC)o3)c(=O)oc2cc1O	-8.4%	-5.3%	14.1µM*	?	-1.6
O=C(O)c1ccc(-c2cccc([N+](=O)[O-])c2)o1	6.7%	0.9%	-3.9%	-15.0%	6.5
CNc1cccccc1=S	-29.3%	?	-26.5%	12.6µM*	5.7
Cc1ccc(-c2csc(-c3c[nH]c4ccccc34)n2)c(C)c1	10µM*[quencher]	?	-17.1%	14.1µM*	-3.1
Cc1ccccc1NC(=O)/C(=C/c1ccccc1)c1ccccc1	-12.1%	-1.9%	-23.9%	?	-0.7
Nc1ccc(S(N)(=O)=O)cc1N	?	-17.1%	-20.9%	12.6µM*	-27.8
COC(=O)c1c(-c2cccs2)csc1NC(=O)c1cc(OC)c(OC)c(OC)c1	-20.2%	?	?	11.2µM*	nt
O=c1c2cnn(-c3ccc(F)cc3)c2ncn1Cc1ccccc1Cl	0.2%	-6.3%	-12.1%	12.5%	nt
COCCn1c(Cc2ccccc2)nnc1SC(C)C(=O)NC1CC1 (centres undefined)	nt	nt	-13.9%	nt	nt
Cn1ccc2cc(S(=O)(=O)N3CCN(C(=O)Nc4ccc(F)cc4F)CC3)ccc21	-5.4%	-4.9%	-12.5%	0.5%	nt
O=S(=O)(c1cccs1)N1CN(Cc2ccco2)c2nc3ccccc3nc21	?	?	-18.3%	22.4µM*	-12.4
Cc1ccccc1CN1CCc2nc(N3CCN(c4ncccn4)CC3)ncc2C1	-3.8%	-9.0%	-15.5%	?	nt
O=c1[nH]n2c(=O)c3c([nH]c2c1N=Nc1cccc(Cl)c1)CCCC3	?	-5.8%	?	2.82µM*	2.9
Cc1[nH]c2ccccc2c1/C=N/Nc1cccc(C(=O)O)c1	?	-7.8%	-22.8%	12.6µM*	-0.8
SMILES	Tau fluor cs	Tau FP inhib	USP1 inh	Tau fibril ThT	Coupling enz
Cc1ccccc1NC(=S)NC(NC(=O)COc1ccccc1)C(Cl)(Cl)Cl (centres undefined)	-19.4%	?	-12.7%	14.1µM*	-0.2
CC(C(=O)N1CCOCCOCCOCC1)N1C(=O)c2ccccc2C1=O (centres undefined)	8.0%	8.7%	-15.3%	3.9%	-0.1
Cc1c2cnn(CC(=O)NCC(C)c3ccccc3)c(=O)c2c(C)n1Cc1cccc(Cl)c1 (centres undefined)	5.3%	-5.8%	-23.8%	0.6%	nt
O=C(Nc1ncc([N+](=O)[O-])s1)c1cccc([N+](=O)[O-])c1	-14.3%	12.7%	1.6%	17.8µM*	-41.0*
O=C(Nc1cccc(Cl)c1)c1ccc2ncsc2c1	nt	nt	-3.6%	nt	0.6
N#CC1=C2SCN(c3ccccc3)CN2C(=O)CC1c1cccs1 (centres undefined)	-19.2%	?	-14.2%	25.1µM*	-17.2
Cc1ccsc1C1NC(=O)c2c(sc3c2CCN(C)C3)N1 (centres undefined)	-23.2%	?	?	?	-0.5
Nc1nc(Nc2cccc(Cl)c2)nc(NCc2ccco2)c1[N+](=O)[O-]	?	28.2µM*	?	?	-0.4
COc1cc(-c2nc(S(=O)(=O)c3ccc(Br)cc3)c(N3CCOCC3)o2)cc(OC)c1OC	-22.7%	12.0%	-23.3%	-9.4%	nt
CCOc1ccccc1NC(=O)Cn1c(=O)n(Cc2cccs2)c(=O)c2cccnc21	-20.7%	-16.2%	4.4%	-16.2%	nt
Cc1nc(NC(=O)CC(C)C)sc1-c1csc(Nc2ccc(Cl)cc2)n1	11.2µM*[quencher]	6.1%	-10.2%	?	0.1
Nc1ccc2nc(SCc3ccccc3F)sc2c1	0.562µM*[quencher]	?	?	nt	-1.5
Cc1ccc(Cl)cc1NC(=O)C[n+]1ccc(Cc2ccc([N+](=O)[O-])cc2)cc1	-20.9%	-3.3%	-9.3%	?	-44.4*
O=C(Nc1ccc(C(O)(C(F)(F)F)C(F)(F)F)cc1)c1ccc(Cl)c([N+](=O)[O-])c1	12.6µM*[quencher]	-14.3%	-3.2%	?	-5.4
C=CCn1c(NC(=O)c2ccco2)c(S(=O)(=O)c2ccccc2)c2nc3ccccc3nc21	-2.3%	-2.1%	nt	-18.5%	-29.1
O=C1C(c2[nH]c3ccc(S(=O)(=O)O)cc3c2O)=Nc2ccc(S(=O)(=O)O)cc21	-22.2%	?	nt	8.91µM*	-37.5*
COC(=O)c1sc(-c2ccccc2)cc1NC(=O)Nc1ccc(F)cc1	?	17.8µM*	-21.0%	-4.4%	nt
Cc1ccc(C(=O)N2CCSC2=S)cc1	-3.9%	2.8%	-7.4%	?	-3.9
O=C(NC1=NCCS1)c1cccc(OC(F)F)c1	9.7%	2.6%	-18.3%	6.6%	1.5
Cc1ccc(S(=O)(=O)Nc2ccc(O)c(Sc3ncn[nH]3)c2)cc1	-1.7%	1.6%	?	-4.9%	-9.8
